Experimental data from the supplement of paper PMC6992640.
± gives the standard deviation of the averaged measurements.

Key:
Assay in all cases: cell viability (% of vehicle); higher = less cytotoxic
HCI01 [1] = cells of a triple-negative basal-like breast cancer xenograft; details: 1 µM; 72 h
UCD52 [2] = cells of a triple-negative basal-like breast cancer xenograft; details: 1 µM; 72 h
WHIM2 [3] = cells of a triple-negative basal-like breast cancer xenograft; details: 1 µM; 72 h
WHIM30 [4] = cells of a triple-negative basal-like breast cancer xenograft; details: 1 µM; 72 h
HCI01 [5] = details: 10 µM; 72 h
HCI03 = cells of an ER-positive luminal breast cancer xenograft; details: 10 µM; 72 h
HCI09 = cells of a triple-negative luminal androgen receptor type breast cancer xenograft; details: 10 µM; 72 h
HCI11 = cells of an ER-positive luminal breast cancer xenograft; details: 10 µM; 72 h
HCI13 = cells of an ER-positive luminal breast cancer xenograft; details: 10 µM; 72 h
HCI16 = cells of a triple-negative basal-like breast cancer xenograft; details: 10 µM; 72 h
UCD52 [6] = details: 10 µM; 72 h
WHIM2 [7] = details: 10 µM; 72 h
WHIM30 [8] = details: 10 µM; 72 h

Row | Structure (SMILES) | cell viability (HCI01 [1]) | cell viability (UCD52 [2]) | cell viability (WHIM2 [3]) | cell viability (WHIM30 [4]) | cell viability (HCI01 [5]) | cell viability (HCI03) | cell viability (HCI09) | cell viability (HCI11) | cell viability (HCI13) | cell viability (HCI16) | cell viability (UCD52 [6]) | cell viability (WHIM2 [7]) | cell viability (WHIM30 [8])
1 | Cl.Fc1ccc(C2CCNCC2COc2ccc3c(c2)OCO3)cc1 (stereo not given) [Paroxetine HCl] | 91.6 | 79.7 | 100 | 87.4 | 63.7 ± 19 | 128 | 90.3 ± 17 | 74.8 | 120 ± 6.4 | 77.4 | 38.6 ± 4.8 | 43 ± 7.7 | 80.71 ± 0.29
2 | C=C1C(=CC=C2CCCC3(C)C2CCC3C(C)C=CC(C)C(C)C)CC(O)CC1O (stereo not given) [Doxercalciferol] | 75.3 | 63.6 | 61.8 | 93.1 | 39.4 ± 14 | 137 | 26.4 ± 8.6 | 75.3 | 52.8 ± 3 | 106 | 54.8 ± 6.5 | 50.8 ± 12 | 180 ± 17
3 | CC(C)CC(NC(=O)C(NC(=O)c1cccc(-c2ccccc2)n1)C(C)O)B(O)O (stereo not given) | 55.2 | 25 | 132 | 22.5 | 76.8 ± 10 | 93.4 | 15.8 ± 2 | 171 | 40.5 ± 10 | 82.8 | 66 ± 0.77 | 42.8 ± 3.3 | 93.3 ± 3.5
4 | Cc1cc(-n2c(=O)[nH]c(=O)n(C)c2=O)ccc1Oc1ccc(SC(F)(F)F)cc1 [Toltrazuril] | 90.8 | 97.6 | 105 | 90.8 | 75.8 ± 1.2 | 132 | 61.9 ± 18 | 84 | 117 ± 11 | 115 | 79.5 ± 4.9 | 41.3 ± 3.9 | 98.6 ± 14
5 | C=CC(=O)N1CCC(Oc2cc3c(Nc4ccc(Cl)c(Cl)c4F)ncnc3cc2OC)CC1 [Poziotinib] | 62.3 | 36.5 | 32.9 | 50.7 | 39.4 ± 14 | 48.7 | 47.1 ± 2.5 | 48 | 34.2 ± 4.1 | 66.1 | 44.2 ± 4.5 | 50.5 ± 5.6 | 35.8 ± 10
6 | COCCn1c2c([n+](Cc3cnccn3)c1C)C(=O)c1ccccc1C2=O.[Br-] | 29.6 | 21.3 | 21.1 | 27 | 85.5 ± 29 | 48.3 | 28.3 ± 3.6 | 60.2 | 68.9 ± 8.8 | 82.5 | 53.9 ± 8.2 | 55.5 ± 2.3 | 62.3 ± 5.1
7 | Cc1c(C(=O)NN2CCCCC2)nn(-c2ccc(Cl)cc2Cl)c1-c1ccc(Cl)cc1 [Rimonabant] | 87.4 | 91.1 | 100 | 82.6 | 72.2 ± 38 | 114 | 22.2 ± 6.1 | 87.3 | 74.2 ± 19 | 96.7 | 62.3 ± 10 | 35.9 ± 10 | 68.4 ± 15
8 | Cc1cc(Nc2ncc(Cl)c(Nc3ccccc3S(=O)(=O)C(C)C)n2)c(OC(C)C)cc1C1CCNCC1 | 76.4 | 45.8 | 63.1 | 47.9 | 34.4 ± 7.6 | 37.8 | 17.5 ± 1.3 | 29.3 | 27.6 ± 17 | 44.6 | 24.86 ± 0.13 | 45.5 ± 4.4 | 29.3 ± 1.2
9 | COC(=O)NC(C(=O)N1CCCC1c1ncc(-c2ccc(-c3ccc(-c4cnc(C5CCCN5C(=O)C(NC(=O)OC)C(C)C)[nH]4)cc3)cc2)[nH]1)C(C)C (stereo not given) | 85.1 | 82.6 | 93.7 | 82.8 | 79.8 ± 2.9 | 99.6 | 42.7 ± 35 | 72.6 | 131 ± 110 | 87.2 | 62.3 ± 1.2 | 58.8 ± 6.8 | 102 ± 11
10 | CC(C)N=c1cc2n(-c3ccc(Cl)cc3)c3ccccc3nc-2cc1Nc1ccc(Cl)cc1 [Clofazimine] | 88.1 | 84.9 | 90.3 | 80.2 | 54.8 ± 28 | 83.9 | 38.8 ± 13 | 88.8 | 43.6 ± 9.1 | 77.6 | 44.2 ± 1.7 | 53.1 ± 15 | 68.8 ± 6.1
11 | C=C1C(=CC=C2CCCC3(C)C2CCC3C(C)CCCC(C)(C)O)CC(O)CC1O (stereo not given) [Calcitriol] | 70.8 | 50.1 | 46.8 | 92.9 | 27.6 ± 12 | 119 | 27 ± 5.2 | 73.4 | 66.4 ± 6.8 | 107 | 55.7 ± 0.62 | 39.3 ± 9.2 | 137 ± 14
12 | COc1cc2c(Oc3ccc(NC(=O)C4(C(=O)Nc5ccc(F)cc5)CC4)cc3F)ccnc2cc1OCCCN1CCOCC1 | 89.1 | 48.2 | 71.2 | 70.2 | 35.4 ± 4.4 | 55 | 65.7 ± 32 | 52.7 | 60.2 ± 6.2 | 48 | 28 ± 2.1 | 50.1 ± 11 | 64.8 ± 15
13 | COc1cc2nccc(Oc3ccc(NC(=O)Nc4cc(C)on4)c(Cl)c3)c2cc1OC [Tivozanib (AV-951)] | 91 | 61.4 | 94.3 | 85.1 | 85.4 ± 37 | 80 | 67 ± 50 | 75.1 | 60.9 ± 7.7 | 69.7 | 81.1 ± 22 | 61.7 ± 18 | 57.6 ± 2.1
14 | COCCOC(=O)C1=C(C)NC(C)=C(C(=O)OCC=Cc2ccccc2)C1c1cccc([N+](=O)[O-])c1 (stereo not given) [Cilnidipine] | 111 | 95.4 | 97.7 | 103 | 93.8 ± 25 | 90.1 | 81.4 ± 20 | 81.7 | 66.6 ± 38 | 54.9 | 84 ± 6.8 | 41.1 ± 16 | 68.7 ± 1.3
15 | CN1CCN(c2ccc(C(=O)/N=c3\[nH][nH]c4ccc(Cc5cc(F)cc(F)c5)cc34)c(NC3CCOCC3)c2)CC1 [Entrectinib] | 92.3 | 72.6 | 81.7 | 71.9 | 28.2 ± 2.5 | 59.8 | 22.8 ± 0.65 | 48.9 | 41 ± 5.5 | 58.5 | 36.98 ± 0.05 | 42.6 ± 4.1 | 41.8 ± 12
16 | O=C(O)c1cc(O)c(O)c(O)c1 [Gallic acid] | 96.4 | 97.1 | 82.1 | 102 | 77.5 ± 0.96 | 107 | 90.8 ± 9.4 | 54.3 | 105 ± 7.6 | 126 | 91.2 ± 8.8 | 58 ± 13 | 84.5 ± 8.9
17 | Clc1ccc(C(Cn2ccnc2)OCc2c(Cl)cccc2Cl)c(Cl)c1.O=[N+]([O-])O (stereo not given) [Isoconazole nitrate] | 123 | 112 | 126 | 105 | 57.9 ± 28 | 119 | 25.8 ± 3.4 | 101 | 54.2 ± 8.2 | 140 | 44.1 ± 5.8 | 52.1 ± 6.9 | 100 ± 2.2
18 | Cc1ccc(NC(=O)c2ccc(CN3CCN(C)CC3)cc2)cc1Nc1nc(-c2cccnc2)cs1 [Masitinib (AB1010)] | 113 | 85.9 | 114 | 84.6 | 53.6 ± 6.1 | 68.7 | 20 ± 2.6 | 37.8 | 55.8 ± 12 | 93.6 | 49.9 ± 13 | 46.2 ± 8 | 146 ± 61
19 | Clc1ccc(C(Cn2ccnc2)OCc2ccsc2Cl)c(Cl)c1 (stereo not given) [Tioconazole] | 98.7 | 104 | 111 | 90.1 | 115 ± 63 | 110 | 40.7 ± 32 | 92.1 | 50.1 ± 3.6 | 119 | 60.2 ± 8.4 | 35.8 ± 5.1 | 100 ± 2.3
20 | CC1=CC(=O)c2ccccc2C1=O [Menadione] | 98.6 | 94.2 | 105 | 98.2 | 61.6 ± 55 | 51.9 | 31.3 ± 7.9 | 30.5 | 57.3 ± 4.9 | 57.6 | 30.5 ± 2.1 | 44.1 ± 10 | 138 ± 14
21 | O=C(c1ccc(F)c(F)c1Nc1ccc(I)cc1F)N1CC(O)(C2CCCCN2)C1 (stereo not given) [Cobimetinib] | 74.9 | 52.9 | 58.8 | 59.8 | 76.8 ± 21 | 80.6 | 64.7 ± 24 | 82.8 | 74.8 ± 0.28 | 63.2 | 42.65 ± 0.23 | 48.9 ± 3.3 | 78.2 ± 2.8
22 | CO[C@H]1C[C@@H]2CC[C@@H](C)[C@@](O)(O2)C(=O)C(=O)N2CCCC[C@H]2C(=O)O[C@H]([C@H](C)C[C@@H]2CC[C@@H](O)[C@H](OC)C2)CC(=O)[C@H](C)/C=C(\C)[C@@H](O)[C@@H](OC)C(=O)[C@H](C)C[C@H](C)/C=C/C=C/C=C/1C [Rapamycin (Sirolimus)] | 78.1 | 52.6 | 68.3 | 75.4 | 40.4 ± 7.5 | 69.6 | 30.6 ± 8.6 | 51.6 | 39.5 ± 5.2 | 57.1 | 25.5 ± 2.9 | 42 ± 2.1 | 68.9 ± 29
23 | CC1=C(C(=O)OC(C)C)C(c2cccc([N+](=O)[O-])c2)C(C(=O)OC2CN(C(c3ccccc3)c3ccccc3)C2)=C(N)N1 (stereo not given) [Azelnidipine] | 93.6 | 73.5 | 85.9 | 88.3 | 33.6 ± 1.3 | 59 | 21.5 ± 0.58 | 80.4 | 41.6 ± 5.9 | 62 | 93.5 ± 6.1 | 61.3 ± 19 | 57.7 ± 26
24 | C#Cc1cccc(Nc2ncnc3cc(OCCOC)c(OCCOC)cc23)c1 [Erlotinib] | 62.6 | 59.8 | 53.7 | 65 | 79.4 ± 26 | 73.6 | 63.7 ± 8.2 | 74.2 | 72.7 ± 3.5 | 81.1 | 67.82 ± 0.58 | 47.9 ± 9 | 107 ± 4.9
25 | CCOc1nc2cccc(C(=O)OC(C)OC(=O)OC3CCCCC3)c2n1Cc1ccc(-c2ccccc2-c2nn[nH]n2)cc1 (stereo not given) [Candesartan Cilexetil] | 88.5 | 97.3 | 106 | 99.7 | 18.1 ± 12 | 94.5 | 18.3 ± 4.6 | 72.3 | 47.71 ± 0.052 | 75.3 | 74.3 ± 16 | 37.6 ± 6.6 | 128 ± 5.3
26 | CC(C)(C)c1ccc(C(O)CCCN2CCC(C(O)(c3ccccc3)c3ccccc3)CC2)cc1 (stereo not given) [Terfenadine] | 89 | 79.9 | 81.1 | 73.1 | 34.4 ± 5.2 | 38.1 | 30.4 ± 2.9 | 55.3 | 48.3 ± 4.8 | 45.8 | 35.1 ± 4 | 42 ± 2.8 | 29.6 ± 3.5
27 | Clc1ccc(COC(Cn2ccnc2)c2ccc(Cl)cc2Cl)c(Cl)c1.O=[N+]([O-])O (stereo not given) [Miconazole Nitrate] | 100 | 96.9 | 111 | 95.9 | 32 ± 8.9 | 93.1 | 27.3 ± 7.1 | 79.9 | 56.9 ± 7.8 | 113 | 48.6 ± 5.8 | 37 ± 9.7 | 128 ± 2
28 | COc1cc2c(Nc3ccc(Br)cc3F)ncnc2cc1OCC1CCN(C)CC1 [Vandetanib (ZD6474)] | 70 | 46.5 | 37.5 | 64.8 | 59.1 ± 20 | 32.2 | 30.7 ± 21 | 52.9 | 73.4 ± 36 | 56.4 | 25.2 ± 4.2 | 54.4 ± 11 | 25.7 ± 1.9
29 | CN(C)CC=CC(=O)Nc1cc2c(Nc3ccc(F)c(Cl)c3)ncnc2cc1OC1CCOC1.O=C(O)C=CC(=O)O.O=C(O)C=CC(=O)O (stereo not given) [Afatinib dimaleate] | 85.2 | 32.7 | 57.8 | 56 | 35.3 ± 3 | 53.8 | 35.2 ± 4.2 | 32.5 | 32.4 ± 2.1 | 30.7 | 40.1 ± 7.4 | 41.1 ± 4.1 | 54.6 ± 7
30 | Clc1ccc(CSC(Cn2ccnc2)c2ccc(Cl)cc2Cl)cc1.O=[N+]([O-])O (stereo not given) [Sulconazole Nitrate] | 95.2 | 96.5 | 108 | 92.9 | 28.4 ± 6.5 | 77.3 | 24.5 ± 2.6 | 78.3 | 40.1 ± 3 | 74.1 | 35.2 ± 2.8 | 34.9 ± 8.5 | 119 ± 0.69
